Screening data: PubChem, National Center for Advancing Translational Sciences (NCATS)
In the library only some 6.9% were active in any assay of this set; here they are far more common.
Vif-APOBEC3F blk = qHTS for Inhibitors of Vif-A3F Interactions: qHTS; 390,000 compounds, 0.2% hits; HeLa A3F-eYFP + Vif (tagged APOBEC3F with the HIV-1 protein that degrades it), YFP fluorescence increase; AID 602313, 2012; Potency, µM (series often up to 46.1 µM), inactives show at the top dose activity, negative = active; further: potency means the concentration at half of the fitted maximal effect; % of control where 0% means no effect; nearly all actives have a fitted effect of over 65% in size
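Fluorescence increase (Ex 488/Em 500-530) after overnight compound treatment at 37 deg C flags inhibition of Vif-driven A3F-eYFP loss in stable HeLa A3F-eYFP/Vif cells seeded overnight beforehand.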
Giardia kill = Small Molecules that selectively kill Giardia lamblia: qHTS. activity change, % at 7.66 µM, hits read low. Giardia lamblia trophozoite viability. 340,000 compounds, 0.15% hits. AID 540267, 2011; in the data active means activity change below about -80%; inconclusive means between about -30% and that limit;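 further: parasites exposed to compound for two days anaerobically before the ATP read; on the % scale 0 is the no-effect control and ±100 the full control effect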
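Anaerobic 48 hrs incubation at 37 deg C of 100 trophozoites/well with test compounds; ATPLite 1-Step luminescence, 15-30 min RT, reports cellular ATP as viability.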
MCF10A rereplic = A quantitative high throughput screen for small molecules that induce DNA re-replication in MCF 10a normal breast cells | MCF 10A DNA re-replication, Hoechst nuclear intensity, 48 h | Potency, µM (doses to about 46.1 µM), for inactives: at the top dose activity, positive = re-replication, usual class: activators | 350,000 compounds, 2.9% hits; further: potency means the concentration at half of the fitted maximal effect; % of control where 0% means no effect; nearly all actives have a fitted effect of over 50% in size
IL-1B inflam inh = qHTS for Inhibitors of Inflammasome Signaling: IL-1-beta AlphaLISA Primary Screen | THP-1 LPS/ATP IL-1B secretion, AlphaLISA, 16 h; hits give low values | activity change, % at 57.5 µM | 360,000 compounds, 4.7% hits | AID 743279, 2014; in the data active means activity change below about -50%; inconclusive means mostly about -30% to -49%; further: on the % scale 0 is the no-effect control and ±100 the full control effect
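Secreted IL-1B measured by AlphaLISA bead assay after 16 h compound exposure of THP-1 cells; compounds (final up to 57.5 uM) added 1 h before LPS (250 ng/mL) and ATP (1.25 mM) stimulation; lower signal means less secretion.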
Vif-A3G inh = qHTS for Inhibitors of Vif-A3G Interactions: qHTS. DNA dC->dU-editing enzyme APOBEC-3G (Homo sapiens), Q9HC16. HeLa A3G-eYFP + Vif (tagged APOBEC3G with the HIV-1 protein that degrades it), YFP fluorescence, overnight. Potency, µM (doses to about 46.1 µM), for inactives: at the highest dose activity, negative = active, actives largely listed as inhibitors. 410,000 compounds, 0.076% hits. AID 602310, 2012; further: potency means the concentration at half of the fitted maximal effect; on the % scale 0 is the no-effect control and ±100 the full control effect; nearly all actives have a fitted effect of over 60% in size
Target sequence (Q9HC16 whole entry, looked up): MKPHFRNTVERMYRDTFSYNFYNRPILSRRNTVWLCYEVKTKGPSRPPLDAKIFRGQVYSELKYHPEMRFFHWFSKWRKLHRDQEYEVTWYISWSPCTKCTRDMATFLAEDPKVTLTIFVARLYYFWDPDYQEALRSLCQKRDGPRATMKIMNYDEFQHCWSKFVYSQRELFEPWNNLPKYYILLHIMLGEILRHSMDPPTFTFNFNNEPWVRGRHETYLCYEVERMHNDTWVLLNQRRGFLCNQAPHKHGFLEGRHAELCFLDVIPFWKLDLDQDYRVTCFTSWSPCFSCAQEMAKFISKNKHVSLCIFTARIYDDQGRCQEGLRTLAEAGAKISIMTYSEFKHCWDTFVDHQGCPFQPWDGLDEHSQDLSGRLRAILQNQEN
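HeLa cells stably expressing Vif and C-terminally eYFP-tagged A3G, seeded overnight at 37 deg C, then exposed to compound by pintool overnight at 37 deg C. Rise in yellow fluorescence (Ex 488/Em 500-530, Acumen) marks blocked Vif-driven A3G degradation.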
SW480 rerep = A quantitative high throughput screen for small molecules that induce DNA re-replication in SW480 colon adenocarcinoma cells; SW480 DNA re-replication, Hoechst DNA content imaging, 48 h; Potency, µM (highest dose often 46.1 µM), inactives show at the highest dose re-replication activation, hits mostly activators; 340,000 compounds, 1.8% hits; further: potency means the concentration at half of the fitted maximal effect; % of control where 0% means no effect; nearly all actives have a fitted effect of over 55% in size
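DNA re-replication was detected as more nuclei of elevated Hoechst intensity after 48 hr exposure to compound (23 nL pinned per well of 250 cells).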
Starred values were filed as active, the others as inactive; i = inactive; ? = inconclusive; . = not tested or not shown. Unless noted, the call rests on the fitted dose curve; in most records, active means well fitted curve in the direction sought with a large enough effect; inconclusive means small, poorly fitted or top-dose-only effect, or another doubt; inactive means no such curve, though single readings can be large; an effect the other way counts as inactive or inconclusive.

SMILES	Vif-APOBEC3F blk	Giardia kill	MCF10A rereplic	IL-1B inflam inh	Vif-A3G inh	SW480 rerep
O=C(CC1C(=O)NCCN1Cc1cccc(Oc2ccccc2)c1)NCCc1ccccn1 (centres undefined)	-7%	3	12%	-5	2%	-2%
COc1ccc(CNC(=O)c2cc3cc(S(=O)(=O)N4CCCCC4)ccc3n2C)c(OC)c1	1%	.	.	.	-1%	.
CCOC(=O)c1ccccc1NC1(c2ccc(OC)cc2)C(=O)c2ccccc2C1=O	-6%	.	.	.	0%	.
COc1ccc(C2=NNC(=Nc3cc(S(=O)(=O)N(C)C)ccc3C)SC2)c(OC)c1	0%	-8	4%	-54*	-10%	19%
CCCN1CCC(NC(=O)c2cccc(Oc3ccccc3)c2)CC1	-5%	23	?	i	0%	?
CC(C)c1[nH]nc2c1C(c1cccs1)C(C#N)=C(N)O2 (centres undefined)	1%	9	3%	-86*	?	?
CCN(CC)S(=O)(=O)c1cccc(NC(=O)c2cncc(Br)c2)c1	1%	10	-1%	0	1%	18%
COCCNc1nc(C)cc(-c2cc(C(=O)NCc3ccccc3)on2)n1	1%	8	1%	-1	-1%	-11%
Nc1nc2ccccc2n1Cc1ccc(Cl)c(Cl)c1	4%	-27	-6%	-92*	-1%	?
Cc1cc(C)c(NC(=O)CN(C2CCCCC2)C2CCCCC2)c(C)c1	-10%	10	3.7µM*	-4	0%	1.8µM*
CCC(C(=O)Nc1c(C)cccc1C)n1c(-c2ccc(-c3ccccc3)cc2)nc2ccccc21 (centres undefined)	.	.	.	-12	.	.
NC(Cc1ccc(Cl)cc1)c1csc(Nc2ccc(-c3ccccc3)nn2)n1 (centres undefined)	.	.	.	-50*	-12%	.
CCc1ccc(-c2csc3ncn(CC)c(=O)c23)cc1	-2%	9	2%	-24	-2%	6%
CCN(CC)CCCNc1nc2cc(OC)c(OC)cc2c2nc(-c3cccnc3)nn12	9%	1	?	-90*	4%	?
CCC(=O)N1c2ccccc2CC1C(=O)NCc1ccc(CC)cc1 (centres undefined)	2%	.	.	.	-1%	.
Cc1c(C2=CCN(S(=O)(=O)c3ccc(CC(C)C)cc3)CC2)c2ccccc2n1CC(=O)N1CCCC1	0%	.	.	.	2%	.
O=C(Nc1ccc(Cl)c(Cl)c1)N1CCCCCC1	0%	19	7%	-5	-1%	?
CS(=O)(=O)N1CCC(C(=O)Nc2ccc(Oc3ccccc3)cc2)CC1	9%	-12	9.2µM*	-6	-7%	16µM*
COc1cccc(NC(=O)C2=C(C)C(=O)OC23CCN(C(C)=O)CC3)c1	1%	.	.	.	4%	.
O=S(=O)(Nc1ccc2c(c1)nc1n2CCN(Cc2ccccc2)C1)c1ccc(F)cc1	5%	14	5%	0	-2%	4%
CC(=O)c1sc2nc(-c3cccs3)cc(C(F)(F)F)c2c1N	5µM*	4	21%	-4	?	14%
OCC1(Cc2ccccc2)CCN(C2CCN(c3ccccc3F)CC2)CC1	4%	13	?	-85*	3%	-5%
CCOCCN1CCN(C2c3ccccc3CSc3ccccc32)CC1 (centres undefined)	-4%	-1	-2%	-74*	-1%	2%
C/C(=N\NC(=O)c1cccnc1)c1cc(C)oc1C	-12%	14	7%	-7	1%	21µM*
COc1ccc(-n2c(=O)c3c4c(sc3n(Cc3ccc(C(C)(C)C)cc3)c2=O)CCC4)c(OC)c1	0%	.	.	.	4%	.
N#CC1C=Cc2ccccc2N1C(=O)c1ccccc1 (centres undefined)	3%	-29	14%	24	-4%	15%
O=C(Nc1c(Cl)cc2c(c1Cl)Cc1cc([N+](=O)[O-])ccc1-2)C(Cl)Cl	-1%	-4	18µM*	-24	-8%	?
